Measurements: PubChem BioAssay AID651958 (The Scripps Research Institute Molecular Screening Center, 2012)
Among all 370,000 compounds or so, about 2,000 (0.54%) were called active. This excerpt belongs to a sample that is enriched for actives. Values without a mark were called inactive. No stated cut-off is given here; in the data, active means inhibition above about 30%; inactive means the rest.

Test system: Crimean-Congo hemorrhagic fever virus L polyprotein viral ovarian tumor (vOTU) protease domain
Experiment: CCHFV vOTU protease inhibitors, primary screen, biochemical, Pep-AMC substrate, fluorescence (AID 651958); further: 0% = vehicle wells with enzyme and 100% = no enzyme wells
Details: at 11.5 µM, hits give high values

Row | Structure (SMILES) | inhibition
1 | COC(=O)C[C@H]1C[C@@H]2c3cc(NC(=O)Nc4ccccc4)ccc3O[C@@H]2[C@@H](CO)O1 | -2.2%
2 | CC(C(=O)Nc1ccc(Cl)cc1Cl)N1CC=C(c2ccccc2)CC1 (stereo not given) | -3.9%
3 | CCN1CCN(CC(=O)c2cc(OC)c(OC)c(OC)c2)CC1 | -2.49%
4 | Cc1ccccc1-n1c(SCC(=O)Nc2cccc3ccccc23)nc(O)cc1=O | 32.7% (active)
5 | Cn1c(=NC(=O)c2ccc3c(c2)OCCO3)sc2cc(S(C)(=O)=O)ccc21 | -4.23%
6 | CCc1ccc(NC(=O)CN2C(=O)COc3ccc(S(=O)(=O)N4CCCC4)cc32)cc1 | -0.54%
7 | COc1cc(C(=O)OCC(=O)NC23CC4CC(CC(C4)C2)C3)cc(OC)c1OC | 12.9%
8 | CCOC(=O)[C@]12CCC=C1N(Cc1ccco1)C(=O)[C@H](CC(=O)NCc1cccc(C(F)(F)F)c1)C2 | 15.5%
9 | Cn1c(=NC(=O)c2cnccn2)sc2ccccc21 | 36.4% (active)
10 | CCCn1nc(Oc2nc(NC(C)C)nc(N(C)C)n2)ccc1=O | -1.37%
11 | CCCc1ccc(-c2c(C)sc(NC(=O)c3ccnn3C)c2C#N)cc1 | 13%
12 | O=C(Nc1cccc(S(=O)(=O)N2CCCC2)c1)c1cncc(Br)c1 | 6.4%
13 | Cc1ncc([N+](=O)[O-])n1CCOC(=O)c1ccc(Br)cc1 | -0.48%
14 | Cc1oc2c(c1C(=O)N1CCOCC1)C(=O)c1ccccc1C2=O | 70.8% (active)
15 | CCOC(=O)c1ccc(NC(=O)C2CC(=O)Nc3nc4ccccc4n32)cc1 (stereo not given) | 19.2%
16 | O=C(Cn1cc(C(F)(F)F)ccc1=O)Nc1ccc2c(c1)OCCO2 | 8.6%
17 | COc1ccc(C(=O)OCC(=O)c2ccc(C)c(S(=O)(=O)N3CCOCC3)c2)cc1OC | -12.5%
18 | O=C1C(Cl)=C(Oc2ccccc2)C(=O)c2ccccc21 | 6.2%
19 | COc1ccc(CCN2C(=O)N(c3ccc(OC)cc3)C(=O)C2CC(=O)Nc2ccc(OC)cc2)cc1 (stereo not given) | 4.43%
20 | Cc1nnc(SC(C)C(=O)Nc2ccc(S(=O)(=O)NC3CCCCC3)cc2)s1 (stereo not given) | 31.6% (active)
21 | CSCCC(NC(=O)COc1ccccc1)C(=O)N(C)CC(=O)Nc1ccc(C)cc1 (stereo not given) | 9.4%
22 | O=S1(=O)CC(N2CCN(CCO)CC2)CN1Cc1cn(Cc2ccc(Cl)cc2)nn1 (stereo not given) | -2.07%
23 | COc1ccc(C(=O)COC(=O)c2ccc([N+](=O)[O-])s2)cc1OC | 34.1% (active)

Row | Structure (SMILES) | inhibition
24 | CCCc1ccc(C(O)c2ncc(-c3cccc(OC)c3)[nH]2)cc1 (stereo not given) | 23.9%
25 | CC(Oc1cccc(Cl)c1)C(=O)Nc1ccc(S(=O)(=O)Nc2ncccn2)cc1 (stereo not given) | -1.27%
26 | COc1cccc(CNC(=O)CCC2CCCN(C(=O)c3ccoc3C)C2)c1 (stereo not given) | -3.63%
27 | Cc1ccc(S(=O)(=O)N2CCC(=O)N([C@H](COCc3ccccc3)Cc3ccccc3)CC2)cc1 | 4.4%
28 | COc1cc(CN(C)Cc2nc3cc(C(F)(F)F)ccc3c(=O)[nH]2)ccc1OC(F)F | 14.7%
29 | COc1ccc(C(=O)OCC(=O)c2ccc(Cl)s2)c(OC)c1OC | 7.84%
30 | O=C(COC(=O)c1ccc([N+](=O)[O-])o1)NC12CC3CC(CC(C3)C1)C2 | 13.9%
31 | COc1ccc(C(N)c2csc(NC(=O)Nc3cccc(C(F)(F)F)c3)n2)cc1 (stereo not given) | 36.4% (active)
32 | COc1ccccc1N(CC(=O)Nc1ccc(C)cc1Cl)S(=O)(=O)c1cccs1 | 1.37%
33 | Cc1ccc(C)c(NS(=O)(=O)c2ccc(OCC(=O)NCc3cccnc3)cc2)c1 | 7.43%
34 | Cn1cccc1C(=O)NC(=O)COC(=O)Cc1coc2ccc3ccccc3c12 | 5.02%
35 | O=C(NC1=CC(=O)c2ccccc2C1=O)c1ccccc1 | 101% (active)
36 | CC(=O)NC(C(=O)NCC(N)=O)C(C)C (stereo not given) | 3.21%
37 | CC(C)N1CCC(NC(=O)Nc2ccccc2)CC1 | -6.34%
38 | CN1[C@H](Cc2ccccc2)COc2cccc(N3CCSCC3)c2S1(=O)=O | -7.16%
39 | CCCn1c(=O)c2ccccc2n2c(SCC(=O)/C(C#N)=C(\C)N)nnc12 | -9.66%
40 | Cc1cc(C)c(S(=O)(=O)NN=C2c3ccccc3[C@H]3Cc4csc[n+]4[C@@H]23)c(C)c1 | 82.8% (active)
41 | O=C(CCS(=O)(=O)c1ccccc1)Nc1ccc(Cl)c(Cl)c1 | 13.1%
42 | Cc1ccc(-n2ncc(C(=O)NC3CC3)c2C2CCN(C(=O)OC(C)(C)C)CC2)c(C)c1 | 16%
43 | Cc1ccc(S(=O)(=O)N[C@H](CO)C(C)C)cc1 | 6.27%
44 | COc1ccc(-c2cn(-c3ccc(C)cc3)c(=O)n2CC(=O)Nc2ccc(OC)c(OC)c2)cc1 | 15.2%
45 | Cc1noc(C)c1S(=O)(=O)Nc1ccc(C(=O)O)cc1 | 7.91%
46 | COc1ccccc1CNC(=O)COC(=O)c1cccs1 | 0.12%

Row | Structure (SMILES) | inhibition
47 | CCCNC(=O)C1(C)CCN(C(=O)c2cc(F)ccc2C)C1 (stereo not given) | 6.2%
48 | O=C(Nc1cc(S(=O)(=O)Nc2ccc(Cl)cc2)ccc1O)c1ccc(F)cc1F | 1.4%
49 | COc1ccccc1CNS(=O)(=O)c1cc2c3c(c1)CCC(=O)N3CCC2 | 31.9% (active)
50 | COc1ccccc1C1C(C#N)=C(N)Oc2c1c(-c1ccccc1)nn2-c1ccccc1 (stereo not given) | 31% (active)
51 | CC(C)[C@@H](C(=O)O)N(Cc1cccc(CN([C@H](C(=O)O)C(C)C)S(C)(=O)=O)c1)S(C)(=O)=O | 1.18%
52 | COc1ccc(S(=O)(=O)N(C)C[C@H]2OCc3cnnn3CCCC(=O)N([C@H](C)CO)C[C@H]2C)cc1 | -4.66%
53 | O=[N+]([O-])c1cc(S(=O)(=O)Nc2cccc(Cl)c2)ccc1N=Nc1c(O)[nH]c2ccccc12 | -13%
54 | CC(C)(C)OC(=O)NCCCCCNC(=O)c1[nH]cnc1C(=O)Nc1nccs1 | 0.59%
55 | CC(C)[C@H](NC(=O)N1CCn2c1nc1ccccc12)C(=O)NCCc1ccccc1 | 25.4%
56 | CC1(c2cccc(Br)c2)NC(=O)N(CC(=O)NCCC2=CCCCC2)C1=O (stereo not given) | 6.44%
57 | COc1ccc(CN2C(CC(=O)Nc3cccnc3)c3ccc(C(F)(F)F)cc3S2(=O)=O)cc1 (stereo not given) | 1.05%
58 | CC1=NN(c2ccc(Cl)c(C(=O)O)c2)C(=O)/C1=C/c1ccc(-c2ccccc2[N+](=O)[O-])o1 | 32.7% (active)
59 | CC(C)c1ccc(NC(=O)COC(=O)c2ccc(CN3CCCC3=O)cc2)cc1 | 3.69%
60 | O=C(COC(=O)Cc1c[nH]c2ccccc12)NCCc1ccccc1 | -6.33%
61 | Clc1ccc(CSc2nnc([C@@H]3CCCN3)o2)cc1 | 2.88%
62 | O=C(NC1CC1)C1=C[C@H](c2coc3ccccc3c2=O)C[C@H](OCCCCO)O1 | -2.05%
63 | O=C(NC1CCN(C(=S)NCc2ccco2)CC1)c1ccc(F)cc1 | 13.2%
64 | CCc1cc(C(=O)N(CC)CC(=O)Nc2c(F)cccc2F)sc1C | 19.1%
65 | Oc1c(C=Nc2cccc3nsnc23)ccc2ccccc12 | 86% (active)
66 | COc1cc(NC(=O)COC(=O)c2ccc([N+](=O)[O-])s2)cc(OC)c1OC | 113% (active)
67 | N#Cc1c(N)nc2c(c1N)CC(C(F)(F)F)O2 (stereo not given) | -10.2%
68 | Cc1ccc(CN2CCCCC(NC(=O)C3CCCCC3)C2=O)cc1 (stereo not given) | 6.33%
69 | Cc1cc(F)ccc1S(=O)(=O)Nc1ncnc2scc(-c3ccc(F)cc3)c12 | -9.09%

Row | Structure (SMILES) | inhibition
70 | Cc1cccc(C)c1NC1=NC(=S)N(c2ccc(N(C)C)cc2)C1(C)C | 27.5%
71 | COc1ccc(C(CNC(=O)COc2ccccc2OC)N2CCCCC2)cc1 (stereo not given) | 0.37%
72 | COc1ccc(CCn2c(O)c(C=NCCCn3ccnc3)c(=O)[nH]c2=O)cc1OC | 2.55%
73 | CCN(CC(=O)Nc1c(F)cccc1F)C(=O)c1cnc(C)cn1 | 32.8% (active)
74 | CCOc1ccc(-c2cn(S(=O)(=O)c3cccc4nsnc34)nc2N)cc1 | 7.56%
75 | N#C/C(=C\c1ccccc1)c1n[nH]c(Cn2cncn2)n1 | 4.11%
76 | NNC(=O)c1cccc(COCC(F)(F)C(F)F)c1 | -1.18%
77 | CN1c2ccc(C=O)c3c(C=O)ccc(c23)N(C)C1(C)C | 65.2% (active)
78 | CCC(C)CCN1CCN=C1N(C)C (stereo not given) | 10.6%
79 | CCOc1ccc(NC(=O)CCCCCN2C(=O)[C@@H]3Cc4ccccc4CN3C2=O)cc1 | 13.7%
80 | Cc1ccc(S(=O)(=O)/N=C2\C=C(NS(=O)(=O)c3ccc(C)cc3)C(=O)c3ccccc32)cc1 | 77.7% (active)
81 | CCN(CC)C(=O)C1=C(C)N(Cc2ccc(F)cc2)C(=O)C(CC(=O)NCc2cccc3ccccc23)C1 (stereo not given) | 1.88%
82 | O=C(COCc1cc(-c2ccc3c(c2)OCO3)on1)N1CCN(c2cccc(Cl)c2)CC1 | 7.08%
83 | COc1cc(CCC(=O)OCC(=O)Nc2cccc(S(N)(=O)=O)c2)cc(OC)c1OC | -0.39%
84 | CCC1(C)Cc2c(sc3nnn(CC(=O)Nc4ccc(Cl)cc4)c(=O)c23)CO1 (stereo not given) | -1.67%
85 | CC(=O)N(C1=C(Cl)C(=O)c2ccccc2C1=O)c1ccc(C(=O)O)cc1 | 99.3% (active)
86 | CC(=O)N1Cc2cc(C(=O)NCc3cccc(F)c3)nc(-c3cccc(C4=CCCCC4)c3)c2[C@H]1CCO | 9.9%
87 | C#CCO[C@@H]1C[C@H](n2cnc3c(=O)[nH]c(NC(=O)C(C)C)nc32)O[C@@H]1CO | -9.39%
88 | Cc1cc(C)c2c(=O)[nH]c(SCC(=O)Nc3ccc(Br)cc3)nc2n1 | 36% (active)
89 | COc1ccc(CCC(C)N2CCc3ccccc3C2)cc1 (stereo not given) | 2.02%
90 | CSc1ccccc1NC(=O)CN(C)CC(=O)Nc1cccc(Br)c1 | 0.92%
